# Measured values published in PubChem BioAssay AID1814 (Broad Institute, 2009).
# Hit rate of the full screen: of about 300,000 compounds, about 22,000 (7.3%) were called active. Roughly 2% stayed inconclusive and do not appear here. Many of the other results were omitted from the sample, so actives are more common in it than they were. Values without a mark were called inactive. Rule as the data show it: active = activity score below about -60%; inconclusive = mostly about -28% to -61%; inactive = positive scores.
# Test: Activators working through SNCA 5'UTR binding (MLPCN) (AID 1814)
# Settings: alpha-synuclein 5'UTR reporter, activators screen; stronger effect = lower value; tested at 7.5 µM
row,Structure (SMILES),activity score
1,Cc1ccc(SCCSc2ncccn2)cc1,-110% (active)
2,O=C(CN1C(=O)COc2ccccc21)Nc1ccc(F)cc1,-126% (active)
3,CC(=O)c1cc(C#N)c(SCC(=O)C(C)(C)C)nc1C,-148% (active)
4,Cc1ncc(CC(=O)n2cc(C(=O)c3cc(Cl)ccc3O)cn2)s1,-71% (active)
5,Cc1cccc(N(CC(=O)Nc2ccc(-c3nc4ccc(C)cc4s3)cc2)S(C)(=O)=O)c1,-159% (active)
6,COc1ccc2cc(C(=O)NCC3CCCO3)[nH]c2c1 (stereo not drawn),-90.6% (active)
7,NC(=O)COc1ccc(C23CC4CC(CC(C4)C2)C3)cc1,-101% (active)
8,CC(C)(C)c1ccc(C(=O)CSc2ncn[nH]2)cc1,-158% (active)
9,CCc1ccc2c(c1)C1(NN=C(c3ccccc3)S1)C(=O)N2 (stereo not drawn),71.7%
10,Fc1ccccc1COc1cccc2cccnc12,-134% (active)
11,CCOC(=O)c1ccc2c(c1)nc(C)n2CC,-141% (active)
12,CCOc1ccc(C(=O)Nc2cc(OC)ccc2OC)cc1,-88.9% (active)
13,CC1Cc2ccccc2N1C(=O)CSc1nc2ccccc2o1 (stereo not drawn),-87.9% (active)
14,CCCCC(O)(CCCC)C(=O)NN(C(=O)CCl)c1ccccc1,-67.8% (active)
15,COc1ccc(-c2csc(NC(=O)COC(=O)c3ccc(Br)o3)n2)cc1,-106% (active)
16,CCc1ccccc1OCC(=O)Nc1ccc2c(c1)OCCO2,-104% (active)
17,COc1cc2ccccc2cc1C(=O)Nc1nc(C)c(C(C)=O)s1,-106% (active)
18,C/C(=N\NC(=O)Cc1ccc(Cl)cc1)c1ccccn1,85.6%
19,Cc1nn(C)c(Oc2ccccc2)c1[N+](=O)[O-],-79.9% (active)
20,O=C(CSCc1cccs1)N1CCCC1,-80.2% (active)
21,O=C1N/C(=C/c2cccn2-c2ccccc2)C(=O)N1c1cccc(Cl)c1,-65.3% (active)
22,Cc1ccc(C(=O)Nc2ccc(C)c(S(=O)(=O)N(C)C)c2)s1,-185% (active)
23,Cc1cc2oc3ccc(NCCC4CCCN4C)cc3c(=O)c2cc1C (stereo not drawn),-102% (active)
24,Cn1c(SCc2c(F)cccc2Cl)nnc1-c1cnccn1,-126% (active)
25,Clc1ccc(Cc2nnc(-c3cccs3)o2)cc1,-116% (active)
26,COc1ccccc1CSc1nc2ccccc2[nH]1,-156% (active)

row,Structure (SMILES),activity score
1,Cc1ccc(NC(=O)Nc2cccnc2)cc1,-97.5% (active)
2,CC(C)(C)c1ccc(C(=O)NCc2ccco2)cc1,-180% (active)
3,CCn1nc(C)c(NC(=O)/C=C/c2ccc(OC)c(COc3ccc(Br)cc3)c2)c1C,61.8%
4,O=C(CCc1ccccc1)Nc1ncc([N+](=O)[O-])s1,-165% (active)
5,Cc1cc2nc(SCCN3CCOCC3)[nH]c2cc1C,-115% (active)
6,CNC(=S)N/N=C/c1ccc(N2CCOCC2)s1,-100% (active)
7,CC(C)=CCc1c(O)c(CC=C(C)C)c2occ(-c3ccc(O)cc3)c(=O)c2c1O,-75.6% (active)
8,CCC(CC)c1nnc(NC(=O)/C=C/c2ccco2)s1,-153% (active)
9,COc1ccc(-n2ncc3c(N4CCc5ccccc54)ncnc32)cc1,-240% (active)
10,COCCn1c(=NC(=O)c2ccccc2[N+](=O)[O-])sc2cc(S(C)(=O)=O)ccc21,-151% (active)
11,COc1cc(/C=N/n2c(C)n[nH]c2=S)ccc1OCc1ccccc1,-106% (active)
12,O=C(Nc1ccccc1F)c1ccc2c(c1)OCO2,-199% (active)
13,O=C(Nc1nc2ccccc2s1)c1ccc2c(c1)OCO2,53.7%
14,COc1ccc(-c2cn(-c3ccc(OC)cc3)c(=S)[nH]2)cc1,-129% (active)
15,Cc1ccsc1C(=O)N/N=C/c1ccc([N+](=O)[O-])cc1,-154% (active)
16,COc1ccc(NC(=O)C2COc3ccccc3O2)cc1 (stereo not drawn),-133% (active)
17,CNC(C)C#Cc1ccc2sc3cc(OC)c(OC)cc3c(=O)c2c1 (stereo not drawn),-277% (active)
18,Cc1ccc(-c2nn(-c3ccccc3)cc2/C=C2\SC(=S)N(CCCCCC(=O)O)C2=O)o1,-89.9% (active)
19,Cc1cc(-n2nc(C)cc2C)n2ncc(-c3ccccc3)c2n1,-73.6% (active)
20,CC(C)(C)c1csc(NC2=NS(=O)(=O)c3ccccc32)n1,-127% (active)
21,CSc1nc2ccc(NC(=O)c3c(F)cccc3F)cc2s1,-166% (active)
22,Nc1ccc(-c2nnc(-c3ccc(-c4ccccc4)cc3)o2)cc1,-217% (active)
23,OCCCNc1nccc(-c2cc(Nc3cccc(Cl)c3)ncn2)n1,73.3%
24,Cc1cccc(NC(=O)/C=C/c2ccc3c(c2)OCO3)n1,-88% (active)
25,CCC(=O)/C(=C(/O)c1ccccc1)c1nc2ccccc2[nH]1,-69% (active)
26,Cc1ccc(NC(=O)NC(=O)c2ccccc2)cc1F,-128% (active)

row,Structure (SMILES),activity score
1,CCOC(=O)c1cccc(NC(=O)c2ccc(F)cc2F)c1,-127% (active)
2,CC(=O)Nc1cccc(-c2cnc3ccccc3n2)c1,-207% (active)
3,O=C(Nc1ncccc1O)c1ccc(S(=O)(=O)N2CCCC2)cc1,-67.4% (active)
4,O=C(Nc1ccccc1Cl)Nc1cccc2cccnc12,-162% (active)
5,O=C(CSc1ccccn1)Nc1nc2c(ccc3ccccc32)s1,-63.2% (active)
6,O=C1Oc2ccccc2C(=O)/C1=C/c1ccccc1O,-96.6% (active)
7,O=C(/C=C/c1ccco1)Nc1ccc(Oc2ccccc2)cc1,-217% (active)
8,COCCNC(=O)c1ccc2nc(Cc3ccc(OC)c(OC)c3)oc2c1,-80.1% (active)
9,O=c1c(-c2ccccc2)coc2cc(O)ccc12,-128% (active)
10,Cc1ccc(S(=O)(=O)/N=C(/Nc2ccccn2)c2ccc(Cl)cc2)cc1,-118% (active)
11,Cn1c(=NC(=O)C2CC2)sc2cc(F)cc(F)c21,-88% (active)
12,CC(C)CCC(C)NC(=O)c1ccc2nccnc2c1 (stereo not drawn),-75.9% (active)
13,c1ccc(-n2ncc3c2ncn2c(C4CCCCC4)nnc32)cc1,-128% (active)
14,O=C(Nc1cccc(Cl)c1)Nc1ccccc1NS(=O)(=O)c1cccs1,-81.4% (active)
15,COc1cc(OC)c(C(=O)Nc2ccc(N(C)C)cc2)cc1OC,-129% (active)
16,Nc1ccc(C(=O)Nc2ccccc2N)cc1,-714% (active)
17,Cc1cc(C)c2nc3nc(C)cc(C)c3c(N)c2c1,-190% (active)
18,Cc1ccc(-c2cc(C(=O)NCc3cn(C)nc3C)c3cc(Br)ccc3n2)cc1,-87.5% (active)
19,COc1ccccc1Cc1nc(-c2ccc(C)cc2)no1,-97.1% (active)
20,CC12CCC(C(=O)N(NC(=O)c3ccccc3O)C1=O)C2(C)C (stereo not drawn),67.6%
21,Cc1cccc2cc3c(N)c(C(=O)N4CCCc5ccccc54)sc3nc12,85.2%
22,O=C(CSc1nc2ccccc2[nH]1)c1cccs1,-160% (active)
23,O=C(CSCc1ccc(Cl)cc1)N1CCCCC1,-102% (active)
24,COc1cccc(NCCC(=O)c2cccc([N+](=O)[O-])c2)c1,-115% (active)
25,COCCCNC(=S)NC(=O)c1ccccc1,-88.8% (active)
26,COc1cccc(OCc2cc(C(=O)N3CCN(C(=O)c4ccco4)CC3)no2)c1,-121% (active)

row,Structure (SMILES),activity score
1,CN(C)S(=O)(=O)N1CCC(Oc2cccc(C(=O)NCCCC3CCCC3)c2)CC1,-70.6% (active)
2,CC(C)CNC(=O)C(=O)Nc1ccc(N(C)C)cc1,-159% (active)
3,CC(C)c1cc(C(N)=O)c(NC(=O)c2cccc(COc3ccc(Br)cc3)c2)s1,-194% (active)
4,O=C(Nc1ccc([N+](=O)[O-])cc1)C1CC12CCC2 (stereo not drawn),-78.2% (active)
5,COc1ccc2nc(SCc3ccccc3)nc(C)c2c1,-70.7% (active)
6,O=C(CN1C(=O)c2ccccc2S1(=O)=O)N1CCc2ccccc21,93.5%
7,N#Cc1cccc(NC(=O)COC(=O)c2ccccc2C(=O)c2ccc(Cl)c([N+](=O)[O-])c2)c1,-63.7% (active)
8,Cn1c(=NC(=O)c2cnccn2)sc2ccccc21,-97.9% (active)
9,O=C(Nc1cccc(Cl)c1)OCc1ccccn1,-131% (active)
10,CC1CCCCN1S(=O)(=O)c1ccc(C(=O)Nc2nnc(-c3cccs3)o2)cc1 (stereo not drawn),89.9%
11,COc1ccc(Nc2oc(-c3ccccc3Cl)nc2C#N)cc1,-108% (active)
12,c1ccc(-c2csc(N3CCc4ccccc4C3)n2)cc1,-117% (active)
13,Cc1ccc(CN2C(=O)N/C(=C/c3cc(C)n(-c4ccccn4)c3C)C2=O)cc1,-88.6% (active)
14,CCOc1ccc(/C(O)=C2\C(=O)C(=O)N(c3ccc(OC)cc3)C2c2ccccc2[N+](=O)[O-])cc1 (stereo not drawn),-69.2% (active)
15,c1c2c(cc3sc(N4CCCCC4)nc13)OCCO2,107%
16,COc1ccc(C2=NOC(C(=O)NCc3ccco3)C2)cc1OC (stereo not drawn),51.4%
17,Brc1ccccc1/C=N/Nc1nc2ccccc2o1,-126% (active)
18,COc1ccc(OCCCn2cccc2/C=C2/C(=N)N3OC(C)=CC3=NC2=O)cc1,-95.9% (active)
19,O=c1cc(-c2ccccc2)[nH]c2cc(F)ccc12,93.3%
20,COc1ccc(C2=NN(C(=O)c3ccccc3C(=O)O)C(c3ccccc3O)C2)cc1 (stereo not drawn),-171% (active)
21,Oc1ccc2ccccc2c1N=Nc1nccs1,87.4%
22,CCN(CC)C(=O)C(=O)Nc1cccc(Br)c1,-75.5% (active)
23,O=C(Nc1ccc(Cl)cc1)c1ccsn1,-143% (active)
24,Cc1ccccc1OCC(=O)Nc1ccc2c(c1)ncn2C,-256% (active)
25,CC12CN3CCN(CC(C3)/C1=N\NC(=O)c1ccccc1N)C2,-83.3% (active)
